# DAX1 inh-1 = blocks DAX1 repression of SF-1 activated StAR promoter; HEK293T StAR-luciferase reporter, SF-1/DAX-1 repression relief; inhibition, % at 6.8 µM; 370,000 tested, 1.1% active; AID 652010;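 active = inhibition above the mean over all tested compounds plus 3 SD, cut at about 3.6% in these data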;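 note: 0% = DAX-1 cells with DMSO and 100% = cells lacking DAX-1 with DMSO; higher inhibition means more luminescence from relief of DAX-1 repression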
# hgDAF-12 ag = agonists of H. glycines DAF-12 nuclear receptor. HEK293 GAL4-hgDAF12 UAS-luciferase reporter, agonist luminescence; normalized to butyrate control. activation, % at 6.8 µM. 370,000 tested, 1.8% active;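 active = activation above a cutoff set at the mean of all screened compounds plus 3 SD, cut at about 10% in these data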;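 note: 0% = DMSO wells and 100% = sodium butyrate wells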
# AHR activator = human AHR activation; 320,000 tested, 2.5% active; activation, % at 5 µM; AHR-responsive luciferase reporter cells, luminescence; P35869; AID 2796; in the data active = activation above about 47%;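 note: 0% = vehicle wells and 100% = reference agonist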
# DAX1 inh-2 = NR0B1 (DAX1) inhibition; 340,000 tested, 0.99% active; inhibition, % at 6.75 µM; P51843; HEK293 Gal4-DAX1 luciferase reporter, luminescence; AID 504766;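 active = inhibition above the mean over all tested compounds plus 3 SD, cut at about 4.2% in these data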;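 note: 0% = DAX1-transfected cells with DMSO and 100% = empty-vector control cells with DMSO; inhibition shows as a rise in luminescence from relieved DAX1 repression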
# ssDAF-12 act = activators of S. stercoralis DAF-12 nuclear receptor; 370,000 tested, 1% active; AID 652126; HEK293 ssDAF-12/GRIP1 lit1-tk-luc reporter, luminescence; % of 3 µM dafachronic acid response; activation, % at 6.8 µM;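 active = activation above the mean over all tested compounds plus 3 SD, cut at about 0.9% in these data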;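 note: 0% = DMSO-only wells and 100% = 3 µM delta7-dafachronic acid wells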
# hcDAF-12 act = H. contortus DAF-12 activation, primary screen. HEK293 hcDAF-12 lit1-tk-luc reporter, luminescence; 0% DMSO, 100% Δ7-dafachronic acid. AID 652067. activation, % at 6.8 µM. 370,000 tested, 1.4% active;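 active = activation above the mean of all tested compounds plus 3 SD, cut at about 5.5% in these data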;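 note: 100% = response to 3 µM Δ7-dafachronic acid high control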
# LXRb hcDAF ctr = LXR-beta agonism as hcDAF-12 counter-screen; activation, % at 6.8 µM; AID 743027; HEK293 Gal4-LXR tk-luc reporter, luminescence, 24 h; normalized: DMSO 0%, positive control 100%; 3,400 tested, under 10 active; shares compounds with hcDAF-12 act;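 active = mean percent activation of the reporter above a cutoff set as the average over tested compounds plus their standard deviation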
# Target sequence (P55055 whole entry, looked up, the tested form may be a part): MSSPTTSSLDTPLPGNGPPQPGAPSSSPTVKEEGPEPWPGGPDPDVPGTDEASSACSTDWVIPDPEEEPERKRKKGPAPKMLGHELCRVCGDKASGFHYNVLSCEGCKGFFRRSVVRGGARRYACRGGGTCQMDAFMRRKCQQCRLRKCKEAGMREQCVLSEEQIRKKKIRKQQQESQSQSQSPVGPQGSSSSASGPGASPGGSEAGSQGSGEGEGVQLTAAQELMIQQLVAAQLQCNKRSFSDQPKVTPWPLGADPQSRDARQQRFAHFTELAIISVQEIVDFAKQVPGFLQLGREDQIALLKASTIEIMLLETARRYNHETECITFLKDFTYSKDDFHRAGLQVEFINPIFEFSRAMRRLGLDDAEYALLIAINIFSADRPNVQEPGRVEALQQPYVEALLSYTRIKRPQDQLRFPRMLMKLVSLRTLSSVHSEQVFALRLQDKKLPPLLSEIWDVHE
# hcDAF12 conf = confirmation of H. contortus DAF-12 agonists; shares compounds with hcDAF-12 act; HEK293 hcDAF-12 lit1-tk-luc reporter, luminescence; % of Δ7-dafachronic acid response; activation, % at 6.8 µM; 3,400 tested, 61% active; AID 743032;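 active = mean activation across triplicate tests above the threshold derived from the earlier primary screen, cut at about 5.5% in these data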;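 note: 0% = DMSO only wells and 100% = 3 µM Δ7-dafachronic acid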
# The depositor's hits bear a star; . = no result shown. The list is not random: actives were taken first. Their share in the collection is about 5.7%.
SMILES,DAX1 inh-1,hgDAF-12 ag,AHR activator,DAX1 inh-2,ssDAF-12 act,hcDAF-12 act,LXRb hcDAF ctr,hcDAF12 conf
Cc1ccccc1-c1cc2c(nn1)-c1ccccc1C2=O,0,5,-20,0,1.5*,7.2*,1,6.2*
O=C(O)CC(NC(=O)/C(=C/c1ccccc1)NC(=O)c1ccccc1)c1ccccc1 (stereo not drawn),0,1,2,0,-1,2,.,.
Cc1ccc(C)c(Cn2nc3c4ccccc4n(Cc4ccccc4)cc-3c2=O)c1,0,-1,.,-1,-1,-1,.,.
CN(C)c1ccc(C2Nc3cccc4cccc(c34)N2)cc1,1,4,23,-1,1.6*,8.4*,0,8.3*
CCn1c(=NC(=O)c2ccco2)sc2cccc(F)c21,2,13*,36,2,1,12*,1,8.4*
Cn1c(CC(=O)Nc2ccccc2)nnc1SCC(=O)NC1=NCCS1,0,1,-1,0,-1,7.6*,0,-1
O=C(NN=C1CCCCCCC1)c1ccccn1,3,10,3,2,0,5,.,.
CCc1ccccc1NC(=O)c1onc(C)c1Cl,1,2,6,0,0,9.4*,0,2
COC(=O)CSc1nc(C)cc(C)c1C#N,0,3,2,0,-1,0,.,.
C[C@H](CO)N1C[C@H](C)[C@@H](CN(C)C(=O)c2cnccn2)Oc2cc(C#CCC3CCCC3)ccc2S1(=O)=O,-1,0,.,0,-1,0,.,.
COc1cc(O)c2c(=O)c(-c3ccc(O[C@@H]4O[C@H](CO)[C@@H](O)[C@H](O)[C@H]4O)cc3)coc2c1,2,12*,.,2,1,7.2*,2,5
NC(=O)c1ccc(CSc2nc3ccccc3s2)cc1,1,8,19,0,1,8.1*,0,4
CN(C)c1oc(/C=C/c2ccccc2)nc1C#N,2,8,50*,2,0,6.7*,1,6
O=C(N=C1SC2CS(=O)(=O)CC2N1Cc1ccccc1)C1CCCCC1 (stereo not drawn),0,-2,-2,0,-1,0,.,.
CC1CC(=O)Nc2ccccc2N1C(=O)COc1cc(Cl)ccc1Cl (stereo not drawn),0,-3,2,0,1,1,.,.
Cc1ccc(CNC(=O)CN(C(=O)C2(C)CC(=O)N=C3C=CC=CN32)c2ccccc2F)cc1 (stereo not drawn),0,1,-1,0,-1,0,.,.
Cc1ccc(-c2nc(NCCCN(C)C)c3ccccc3n2)cc1,3,11*,.,4,0,8.3*,0,11*
C[C@H](CO)N1C[C@H](C)[C@@H](CN(C)C(=O)Nc2ccc(-c3cccs3)cc2)OCc2cn(nn2)CCCC1=O,-1,1,.,.,-1,0,.,.
O=C(Cc1ccc(O)cc1)NC1CCCCCC1,1,8,6,0,0,6.8*,0,4
O=C(NCCc1cccc(Cl)c1)c1cc([N+](=O)[O-])ccc1Cl,-2,-2,-3,-3,-2,6.7*,0,0
Cc1ccnc(NC(=S)NC(=O)c2cccs2)c1,4.3*,19*,9,4,2.1*,14*,2,11*
CC1C(=O)OC(c2ccc(Br)cc2)C(C)(C)C1=O (stereo not drawn),0,2,-1,0,0,1,.,.
COc1cc(SC)ccc1C(=O)Nc1ccccc1,2,9,12,2,0,7.7*,1,8.3*
CC(C)c1ccc2c(c1)C1Cc3ccccc3C1N2 (stereo not drawn),1,6,51*,3,-1,7.8*,0,5
O=C(c1cc(-c2ccccc2Cl)on1)N1CCCC1,3,12*,-9,0,1,8.6*,1,12*
SMILES,DAX1 inh-1,hgDAF-12 ag,AHR activator,DAX1 inh-2,ssDAF-12 act,hcDAF-12 act,LXRb hcDAF ctr,hcDAF12 conf
CCOC(=O)C1=C(CSc2nc(-c3ccccc3)ccc2C#N)OC(N)=C(C#N)C1c1cccnc1 (stereo not drawn),3,12*,32,2,1.3*,7.2*,1,9.4*
CC(C)CNC(=O)C1CCN(Cc2ccc(OCc3ccccc3)cc2)CC1,0,8,7,0,0,7.1*,1,3
COc1ccc(/C=C/C(=O)Nc2cc(C)on2)cc1,2,9,23,0,-1,2,.,.
COc1cccc(C(=O)Nc2nc3ccccc3[nH]2)c1,3,11*,23,-4,0,7.4*,2,8.0*
COc1cccc(NC(=O)c2cc3ccccc3cc2OC)c1,1,10,7,4,0,8.4*,1,9.3*
O=C(COc1ccccc1)NNc1nc2c(F)cccc2s1,0,-4,22,3,0,3,.,.
O=C(CCC(=O)N1CCOc2ccc(Cl)cc21)NCCN1CCOCC1,1,1,1,0,-1,3,.,.
O=C(N[C@H](C(=O)N1CCC[C@H]1C(=O)NCCc1ccccc1Cl)C1CCCCC1)c1cccs1,1,0,.,.,-1,-2,.,.
CN1/C(=C\C(=O)c2cccc([N+](=O)[O-])c2)Sc2ccccc21,1,13*,14,0,0,7.7*,1,5.9*
Nc1nc2c(ncn2[C@@H]2O[C@H](C(=O)NC3CCCCC3)[C@@H](O)[C@H]2O)c(=O)[nH]1,0,-2,.,.,-1,-1,.,.
COc1ccnc(CSC(N)=Nc2ccccc2C(F)(F)F)c1,1,-3,6,1,-2,0,.,.
Cc1ccc(/C=C/c2nc3ccccc3[nH]2)o1,2,8,45,1,0,8.3*,1,8.4*
CCCCN(CC)CCNC(=O)c1cc2c(=O)n(C)c3ccccc3c2n1C,2,3,5,3,-1,5,.,.
COc1cc(Nc2ccn3nc(-c4ccccc4Cl)cc3n2)cc(OC)c1OC,-1,0,.,.,-2,-2,.,.
COCc1cc(=O)[nH]c(-c2ccccc2OC(F)(F)F)n1,0,0,7,1,-2,-1,.,.
Cc1ccc2c(ccc(=S)n2C)c1,1,2,-3,0,-1,0,.,.
COc1ccc(S(=O)(=O)N2CCOCC2)cc1NC(=O)CN1CCCc2ccccc21,0,0,7,0,0,5,.,.
Cn1cc(C2(C)CCOc3ccccc32)c2ccccc21 (stereo not drawn),2,4,.,.,0,1,.,.

# Compound activity as filed in PubChem BioAssay.
